Rows were chosen to be rich in hits. Some 3.2% of all compounds tested hit in one or more screens of this group.
MEKK2 WT-MEK5: raises or lowers MEK5 binding to wildtype human MEKK2 PB1 domain. binding response (% of control), % at 10 µM. AID 1531. 290,000 compounds, 1.1% hits. bead flow cytometry, Alexa488-MEK5 binding to MEKK2 WT; actives lie on both sides; in the data active means binding response below about 67% or above about 130%
NRP1-CendR mod: alters CendR peptide binding to human NRP-1 | 360,000 compounds, 0.85% hits | inhibition, % at 25 µM | FAM-RPARPAR peptide binding to NRP-1, fluorescence polarization | O14786;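 active means inhibition or corrected inhibition above about 18%, plus a signal ratio from 0.5 to 1.5, limit read from the data, passing the limit was not always enough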
Target sequence (O14786 whole entry, looked up): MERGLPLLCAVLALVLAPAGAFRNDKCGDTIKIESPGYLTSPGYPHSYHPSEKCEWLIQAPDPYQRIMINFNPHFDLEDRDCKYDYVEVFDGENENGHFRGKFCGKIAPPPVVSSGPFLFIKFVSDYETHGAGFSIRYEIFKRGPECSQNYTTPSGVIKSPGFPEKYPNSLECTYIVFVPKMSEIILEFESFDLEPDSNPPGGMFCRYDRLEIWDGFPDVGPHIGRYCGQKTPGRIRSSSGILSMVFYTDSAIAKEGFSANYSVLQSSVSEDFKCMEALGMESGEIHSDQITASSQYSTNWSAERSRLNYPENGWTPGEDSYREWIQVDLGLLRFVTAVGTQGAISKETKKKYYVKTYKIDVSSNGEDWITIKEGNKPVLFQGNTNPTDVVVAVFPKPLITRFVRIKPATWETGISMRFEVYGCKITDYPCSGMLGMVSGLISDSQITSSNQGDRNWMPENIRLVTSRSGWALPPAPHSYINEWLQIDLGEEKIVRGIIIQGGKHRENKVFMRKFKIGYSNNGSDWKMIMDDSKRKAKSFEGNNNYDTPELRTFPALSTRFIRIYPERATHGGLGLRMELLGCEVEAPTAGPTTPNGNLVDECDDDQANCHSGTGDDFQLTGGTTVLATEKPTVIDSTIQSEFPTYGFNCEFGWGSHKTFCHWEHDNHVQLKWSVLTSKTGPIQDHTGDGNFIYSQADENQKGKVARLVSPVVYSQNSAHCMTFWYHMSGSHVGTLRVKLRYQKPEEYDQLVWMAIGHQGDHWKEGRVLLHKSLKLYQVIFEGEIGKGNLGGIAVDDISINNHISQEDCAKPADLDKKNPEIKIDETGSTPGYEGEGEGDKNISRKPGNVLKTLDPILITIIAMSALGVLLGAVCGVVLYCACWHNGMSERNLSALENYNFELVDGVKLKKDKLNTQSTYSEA
MEKK3 PB1 HTS: raises or lowers MEK5 binding to the human MEKK3 PB1 domain | Q99759 | bead-based flow cytometry, Alexa488-MEK5 binding to MEKK3; actives lie on both sides; 0 = blocked by unlabeled MEK5, 100 = vehicle | binding response (% of control), % at 10 µM | 290,000 compounds, 1.4% hits | AID 1529;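 active means binding response more than 3 SD above or below the average of its plate-row segment, actives on both sides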;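 further: Alexa488 bead fluorescence after subtracting the streptavidin-only scavenger bead signal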
SKN-1 block: inhibitors of C. elegans SKN-1; inhibition, % at 21.8 µM; C. elegans VP596 Pgst-4::GFP/RFP ratio, acrylamide-induced, 24 h; 360,000 compounds, 0.49% hits; AID 624304;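 active means interference check ratio from 0.5 to 1.5 plus GFP to RFP signal ratio inhibition reaching or exceeding a fixed threshold, cut at about 30% in these data, passing the limit was not always enough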
MEKK2mut PB1 HTS: signal of MEK5 binding to mutant human MEKK2 PB1 domain. 290,000 compounds, 0.35% hits. bead flow cytometry, Alexa488-MEK5 binding to MEKK2 mutant. percent response, % at 10 µM. AID 1530; in the data active means percent response above about 24%, passing the limit was not always enough
* = called active by the depositor.

`CC(=O)Oc1ccc(C(=O)Nc2ccc(S(=O)(=O)N3CCOCC3)cc2)cc1` gave MEKK2 WT-MEK5 111, NRP1-CendR mod 1, MEKK3 PB1 HTS 107, SKN-1 block 6 and MEKK2mut PB1 HTS 7.
`COc1cccc(C2=NNC(=NCc3ccccc3)SC2)c1` gave MEKK2 WT-MEK5 96, NRP1-CendR mod 31*, MEKK3 PB1 HTS 91, SKN-1 block 13 and MEKK2mut PB1 HTS -3.
For CC(=O)Oc1ccccc1Cn1c(C)c(C(=O)N(C)Cc2ccc(F)cc2)sc1=O the results were NRP1-CendR mod -5 and SKN-1 block 3.
COc1ccc([C@H]2/C=C\CN(S(C)(=O)=O)[C@@H](C)C(=O)N2Cc2ccc(F)cc2)cc1 was read as MEKK2 WT-MEK5 106, NRP1-CendR mod 22*, MEKK3 PB1 HTS 102, SKN-1 block -18 and MEKK2mut PB1 HTS 1.
`Cc1cccc(C)c1NC(=O)C1(C)CCC(=O)N1C1CCN(Cc2ccccc2)CC1` (stereo not drawn) gave NRP1-CendR mod 21* and SKN-1 block 4.
For O=C(Cc1ccc(F)cc1)N1CCN=C1SCc1ccc([N+](=O)[O-])cc1 the results were MEKK2 WT-MEK5 93, NRP1-CendR mod 22*, MEKK3 PB1 HTS 95, SKN-1 block -2 and MEKK2mut PB1 HTS -1.
Cc1ccc(C(=O)O)cc1NC(=O)Nc1cccc2ccccc12 was read as MEKK2 WT-MEK5 103, NRP1-CendR mod 22*, MEKK3 PB1 HTS 102, SKN-1 block 4 and MEKK2mut PB1 HTS 4.
For Oc1ccc(/C=N/N2CCN(C3c4ccccc4-c4ccccc43)CC2)cc1 the results were MEKK2 WT-MEK5 94, NRP1-CendR mod 21*, MEKK3 PB1 HTS 92, SKN-1 block -3 and MEKK2mut PB1 HTS -11.
For COc1ccc(NC(=O)CSc2nccn2-c2ccccc2)c(OC)c1 the results were MEKK2 WT-MEK5 101, NRP1-CendR mod 26*, MEKK3 PB1 HTS 101, SKN-1 block 18 and MEKK2mut PB1 HTS 2.
For c1ccc(-n2nnc(-c3nccs3)n2)cc1 the results were MEKK2 WT-MEK5 101, NRP1-CendR mod 24, MEKK3 PB1 HTS 102, SKN-1 block 36* and MEKK2mut PB1 HTS 1.
Screening O=C1c2ccccc2C(c2nc3ccccc3[nH]2)N1Cc1ccco1 (stereo not drawn) returned NRP1-CendR mod -11 and SKN-1 block 3.
For CN(C)CCCNS(=O)(=O)c1cc(Cl)ccc1Cl the results were MEKK2 WT-MEK5 100, NRP1-CendR mod -7, MEKK3 PB1 HTS 96, SKN-1 block 24 and MEKK2mut PB1 HTS 2.
Screening CCN(CC)CCC(c1cc(OC)c(OC)c(OC)c1)c1c(OC)cc(OC)c2c(C)cc(=O)oc12 (stereo not drawn) returned MEKK2 WT-MEK5 104, NRP1-CendR mod 8, MEKK3 PB1 HTS 96, SKN-1 block 40* and MEKK2mut PB1 HTS 2.
For Clc1ccc(C#Cc2cccnc2)cc1 the results were NRP1-CendR mod 5 and SKN-1 block 75*.
For Cc1ccc(C(=O)Nc2ccc3c(c2)C(=O)NC3=O)cc1 the results were MEKK2 WT-MEK5 96, NRP1-CendR mod 0, MEKK3 PB1 HTS 99, SKN-1 block -9 and MEKK2mut PB1 HTS 0.
Screening Cc1ccc(CN2CCC(C)(Oc3ccc(Cl)cc3)C2)cc1 (stereo not drawn) returned NRP1-CendR mod -5 and SKN-1 block -5.
O=C(NC(Cc1ccccc1)C(=O)N1CCN(c2ccc(F)cc2)CC1)c1ccccc1 (stereo not drawn) was read as NRP1-CendR mod 8 and SKN-1 block 9.
`Cc1cc(C)nc(NC(=NCCc2c[nH]c3ccccc23)NC(=O)Nc2ccc(Cl)c(Cl)c2)n1` gave MEKK2 WT-MEK5 49*, NRP1-CendR mod 3, MEKK3 PB1 HTS 109, SKN-1 block 0 and MEKK2mut PB1 HTS 47.
Screening CCCc1cc(-c2nc(-c3ccc(Cl)cc3)cs2)ccn1 returned MEKK2 WT-MEK5 105, NRP1-CendR mod 2, MEKK3 PB1 HTS 107, SKN-1 block 56* and MEKK2mut PB1 HTS 6.
`C/C(=N/Nc1ncc(Br)cn1)c1ccc(Br)cc1` gave MEKK2 WT-MEK5 -2.0*, NRP1-CendR mod -10, MEKK3 PB1 HTS 103, SKN-1 block 16 and MEKK2mut PB1 HTS -3.
